The list is not random: actives were taken first. Their share in the collection is about 15%.
ALOX12 inh – ALOX12 (human) lipoxygenase inhibition; Potency, µM (top dose mostly 108 µM), inactives show at the top dose activity change, negative = inhibition, actives largely listed as inhibitors; AID 1671190; 1.1% of 580,000 active; P18054; purified 12hLO, xylenol orange hydroperoxide absorbance
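Hydroperoxide product was detected by ferrous iron/xylenol orange as the 573 to 405 nm absorbance ratio. Arachidonic acid at 40 uM (final) was turned over for 30 min at room temperature by 150 nM human 12hLO, pH 7.0 Hepes buffer, after 15 min compound preincubation.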
TDP1 cell noCPT – qHTS for Inhibitors of human tyrosyl-DNA phosphodiesterase 1 (TDP1): qHTS in cells in absence of CPT. DT40 Tdp1-/- hTDP1 cells, no CPT, ATP luminescence, 48 h. Potency, µM (series often up to 46.2 µM), without a hit: at the top dose activity change, negative = growth inhibition, hits mostly inhibitors. 15% of 420,000 active; further: nearly all actives have a fitted effect of over 55% in size
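Readout: luminescence from CellTiter-Glo after 30 min in the dark at RT. Cells: DT40 Tdp1-/- with stable hTDP1, 400/well. Exposure: compounds alone, ≥48 hr, 37 °C.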
TDP1 cell CPT – DT40-hTDP1 cell growth loss with CPT; 12% of 420,000 active; Potency, µM (doses to about 46.2 µM), for inactives: top-dose activity change, negative = growth inhibition, usual class: inhibitors; chicken DT40 Tdp1-/-;hTDP1 cells + 20 nM CPT, ATP luminescence, 48 h; AID 686979; further: nearly all actives have a fitted effect of over 55% in size
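Cell growth measured by CellTiter-Glo luminescence after a minimum 48 h, 37 C compound exposure with 20 nM CPT in Tdp1-knockout DT40 cells stably expressing hTDP1, seeded 400/well; qHTS titration format.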
ELG1 repair inh – blocks ELG1-dependent DNA repair in HEK293T cells. HEK293T ELG1-luciferase reporter, luminescence, 16 h; DNA damage induced by 5-fluorouridine. Potency, µM (highest dose often 46.1 µM), for the others: top-dose activity change, negative = inhibition, usual class: inhibitors. 2.3% of 330,000 active. AID 504467; further: nearly all actives have a fitted effect of over 55% in size
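Reporter activity after DNA damage by 5-fluorouridine is monitored. Compound-treated cells incubate 16 hr at 37 °C, then ONE-Glo is added for 30 min before luminescence reading.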
VP16 counter – inhibits Gal4-VP16 luciferase reporter, ROR gamma counter-screen; Drosophila S2 Gal4-VP16 UAS-luciferase, luminescence, 20 h; Potency, µM (series often up to 53.6 µM), without a hit: at the highest dose activity, negative = inhibition, most hits filed as inhibitors; 3.5% of 310,000 active;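 further: Gal4-VP16 expression switched on by copper sulfate through the metallothionein promoter; nearly all actives have a fitted effect of over 50% in size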
RORgamma inh – blocks mouse ROR gamma transcriptional activity; P51450; Drosophila S2 Gal4-RORgamma UAS-luciferase reporter, 20 h; Potency, µM (doses to about 53.6 µM), for inactives: top-dose activity change, negative = inhibition, most hits filed as inhibitors; 5.4% of 310,000 active; AID 2551; further: nearly all actives have a fitted effect of over 60% in size
Target sequence (P51450 whole entry, looked up, the tested form may be a part): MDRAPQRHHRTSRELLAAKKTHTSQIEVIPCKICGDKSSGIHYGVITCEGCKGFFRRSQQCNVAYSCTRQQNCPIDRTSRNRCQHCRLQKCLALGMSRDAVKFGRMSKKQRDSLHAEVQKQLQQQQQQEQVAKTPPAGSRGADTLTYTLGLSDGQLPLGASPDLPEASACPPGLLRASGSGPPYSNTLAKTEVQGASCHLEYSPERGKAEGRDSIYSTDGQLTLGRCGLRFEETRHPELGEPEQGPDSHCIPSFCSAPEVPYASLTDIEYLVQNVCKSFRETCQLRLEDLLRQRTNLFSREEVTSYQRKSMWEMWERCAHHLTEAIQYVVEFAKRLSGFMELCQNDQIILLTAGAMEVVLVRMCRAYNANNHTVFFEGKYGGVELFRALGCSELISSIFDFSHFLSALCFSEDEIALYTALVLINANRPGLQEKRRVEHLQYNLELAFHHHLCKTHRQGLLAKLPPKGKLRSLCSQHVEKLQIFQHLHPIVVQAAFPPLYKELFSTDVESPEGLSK
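Compounds are pin-transferred onto Drosophila Schneider cells expressing a copper-inducible Gal4–ROR gamma transactivation domain fusion. After 1 hr, copper sulfate is added to 700 uM final; luciferase is read 20 hr later.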
* hit, by the source's call; i = inactive; ? = inconclusive; · = no result shown; [ ] = dose if it differs, or a comment. The call rests on the fitted dose curve; in most records, active means well fitted curve in the direction sought with a large enough effect; inconclusive means small, poorly fitted or top-dose-only effect, or another doubt; inactive means no such curve, though single readings can be large; an effect the other way counts as inactive or inconclusive. On the % scale 0 is the no-effect control and ±100 the full control effect; potency means the concentration at half of the fitted maximal effect.

SMILES | ALOX12 inh | TDP1 cell noCPT | TDP1 cell CPT | ELG1 repair inh | VP16 counter | RORgamma inh
CCOc1ccc(C(=O)CCC(=O)NN2CCCCC2)cc1 | 1.9% | -1.9% | 0.1% | · | · | ·
C=C1CCN([C@@H](CC(C)C)C(=O)NN2CCOCC2)S(=O)(=O)c2ccccc21 | 3.5% | 16.9% | 3.5% | · | · | ·
Cc1ccc(C(=O)N2CCCC3(C2)NC(=O)N(Cc2ccc(Cl)cc2)C3=O)cc1F (stereo not given) | -8.8% | · | · | · | · | ·
Cc1ccc(-n2ncc3c(Nc4cccc(C)c4)ncnc32)cc1 | -21.2% | · | · | · | · | ·
Fc1ccc(N2CCN(C3=Nc4cccc5cccc3c45)CC2)cc1 | -27.7% | 16.4µM* | 25.9µM* | ? | -5.0% | 12.6µM*
CCCn1c(NC(=O)c2ccccc2Br)nc2ccccc21 | 14.1% | 23.1µM* | ? | 0.0% | 2.82µM* | 0.355µM*
Cc1ccc(C)c(Cn2c(C(C)NC(=O)c3ccc(F)cc3)nc3ccccc32)c1 (stereo not given) | -33.7% | ? | -2.7% | · | · | ·
O=C(NC(=S)N1CCOCC1)C12CC3CCC(CC(C3)C1)C2 | -1.7% | ? | -16.1% | 5.5% | 6.31µM* | 4.47µM*
COc1ccc(N2C[C@H](Cc3ccccc3)[C@@H](CC(=O)Nc3ccccc3)C2=O)cc1 | -1.3% | 20.6µM* | ? | · | · | ·
CCOc1cc(CNCCCN2CCOCC2)cc(Br)c1OCC(=O)Nc1cccc(C(F)(F)F)c1 | ? | 4.11µM* | 5.17µM* | 0.0% | ? | ?
C/C(=N\Nc1ccccc1)c1cc2ccccc2oc1=O | ? | ? | 18.7% | ? | ? | -30.3%
Cc1[nH]c2ccccc2c1/C=N/NC(N)=S | 10.9% | 6.6% | -5.4% | 1.4% | -8.7% | -38.5%
COc1ccc(CNC(=O)c2c(O)nc3cc(C)ccn3c2=O)cc1 | -18.4% | -15.6% | 4.7% | · | · | ·
FC(F)(F)c1ccc(O[C@H]2COCCN(CC3CCCC3)C2)cc1 | 18.1%[176 µM] | · | · | · | · | ·
COC(=O)c1c(NC(=O)Cc2cccs2)sc(C(=O)N2CCCCC2)c1C | -0.9% | -23.5% | ? | 25.9µM* | -5.2% | ?
COc1ccc(C(=O)Nc2ccc(-c3cc4ccccc4oc3=O)c(C)c2)cc1OC | -7.3% | 16.4µM* | 18.4µM* | · | · | ·
O=C(COc1ccc([N+](=O)[O-])cc1)Nc1ccc2oc(-c3ccc(F)cc3)nc2c1 | 7.94µM* | · | · | · | · | ·
O=C(Nc1ccc(O)c(-c2nc3ccccc3o2)c1)c1ccc(Br)cc1 | 0.6% | -3.5% | -4.6% | · | · | ·
O=C(CSc1nnc(C23CC4CC(CC(C4)C2)C3)o1)Nc1ccc(N2CCOCC2)c(Cl)c1 | -9.0% | 17.8µM* | ? | -6.8% | -0.3% | 1.8%
COc1cc(-c2noc(C)c2-c2ccc(N(C)C)nc2)cc(OC)c1OC | 14.0% | 0.0366µM* | 0.13µM* | 8.6% | 1.6% | -31.5%
CCCn1c(C)cc(C(=O)CSc2nnc(C(C)Oc3ccccc3F)o2)c1C (stereo not given) | 9.5% | · | · | · | · | ·
COC(=O)Nc1cc(C)nc2ccccc12 | 41.5% | -20.5% | -16.0% | 1.5% | 12.0% | ?
CC(C)(C)c1cc(/C=C/C(=O)O)cc(C(C)(C)C)c1O | 8.91µM* | · | · | · | · | ·
Cc1ccc(C)c(N2CCN(CCCNC(=O)c3nnc(Cc4ccc(F)cc4Cl)o3)CC2)c1 | -17.8% | 4.61µM* | 2.59µM* | · | · | ·
